From PubChem BioAssay (EPA / NIEHS) come the findings set out here.

Where “and” joins values, the source holds several entries; their conditions need not be identical. Equal entries are not always repeated. More than one record can exist for a structure, and the calls need not agree. Calls of active or inactive are those of the source. How the source made its calls: active means hit-call score of the fitted dose curve at least 0.9, where 1 is the maximum; inactive means score below 0.9.

The assay can be described thus: CCTE_Shafer_MEA_dev_per_burst_interspike_interval: CCTE's Neural Network Formation Assay for Burst Interspike Interval, Shafer Lab (AID 2284044).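 Further: mean spike spacing inside bursts as AUC over recordings on days 5 7 9 12.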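 On AC50: potency for a decrease of within-burst interspike interval below DMSO level.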 How it is done: CCTE_Shafer_MEA_dev assay is conducted using Axion Biosystems 48 well microelectrode array (MEA) plates and Maestro recording system. Each well of the MEA plate contains a grid of 16 microelectrodes embedded in the culture surface. Electrically active cells, such as neurons, can be cultured over the electrodes, and electrical activity in these cells can be recorded extracellularly. The spontaneous firing of neurons is captured from each electrode on a microsecond timescale providing both temporally and spatially precise data. […] The CCTE_Shafer_MEA_dev assay uses primary cultures of rat cortical neurons. Recordings are made on days post-plating 5, 7, 9 and 12. As these cultures mature over time, neural networks develop functional activity and form cohesive networks in which electrical activity can be highly coordinated. CCTE_Shafer_MEA_dev_per_burst_interspike_interval is 1 of 19 assay components of the CCTE_Shafer_MEA_dev assay. It measures the average time interval between spikes (action potential firings) within a single-electrode burst (temporally-clustered group of spikes) during a recording in a microelectrode array (MEA) using Axion Biosystems Maestro 768 channel amplifier with the AxIS adaptive spike detector. The mean inter-spike interval within bursts is averaged across the actively bursting electrodes to report a well-mean value. To collapse across multiple recordings made on days post-plating 5, 7, 9 and 12, the trapezoidal area-under-the-curve of the component is calculated.Data from the assay component CCTE_Shafer_MEA_dev_per_burst_interspike_interval was analyzed into 1 assay endpoint. This assay endpoint, CCTE_Shafer_MEA_dev_per_burst_interspike_interval, was analyzed in the negative analysis fitting direction relative to DMSO as the negative control and baseline of activity. Using a type of functional reporter, gain or loss-of-signal activity can be used to understand electrical activity.
On the day prior to culture, each well was coated thoroughly with 150 uL of 0.05% polyethyleneimine (PEI, Sigma Cat P3143) in 50 mM HEPES (Sigma Cat H7523) at a pH of 8. The plate was incubated at 37C for one hour. PEI was rinsed out with 500 uL of sterile water three times. Plates were stored at 4C until the day of culture. This culture was plated at a seeding density of 1.5 x 10^5 cells/well on a 48-well MEA plate, prepared as described above. Cells were administered via a 25 uL media/laminin ([…]; Sigma Cat L2020-1MG) drop directly onto the microelectrode array, as adding the cells with the laminin results in better attachment than pre-coating with laminin. After 2 hours, an additional 475 uL of cortical media was added and the cells returned to the incubator. Exposure starts at day 0 of plating and is continued over twelve days of network development until the experiment is terminated. Cells are fed with fresh medium on DIV 5 and 9, following the recordings on those days. The entire volume of media in the well is exchanged and any vehicle or compound treatment is renewed. Complete details are found in OP-NHEERL/ISTD/SBB/TJS/2015-03-r0 (available on request, email shafer.tim@epa.gov). Measurement of the electrical activity is non-invasive, and recordings can be made from the same plate over multiple different days of the culture. In cortical neurons, this allows for the measurement of extracellular action potentials over the period during which networks form in the MEA plate.
With `CC(C)(C)c1cc(O)ccc1O`, the molecule was classed as inactive.

As for `CCOP(=S)(OCC)Oc1nc(Cl)c(Cl)cc1Cl`, the result was inactive; the AC50 (as a rule, the midpoint of the concentration-response curve, whichever way the signal moves) was 15.7 µM (active) and 5.07 µM (active).

For `O=C(O)C(F)(F)C(F)(F)C(F)(F)C(F)(F)C(F)(F)C(F)(F)F`, the outcome was inactive.

Turning to `O=C(O)C(F)(F)C(F)(F)C(F)(F)C(F)(F)C(F)(F)C(F)(F)C(F)(F)C(F)(F)C(F)(F)C(F)(F)F`, the molecule was called inactive.

In the case of `Cn1sc(Cl)cc1=O`, the concentration at half-maximal activity (AC50) is 7.73 µM (active).

Take `ClC1(Cl)C2(Cl)C3(Cl)C4(Cl)C(Cl)(Cl)C5(Cl)C3(Cl)C1(Cl)C5(Cl)C24Cl` (configuration not stated): the AC50 was 1.58 µM (active).

Take `C=C(C)C(=O)[O][Sn]([CH2]CCC)([CH2]CCC)[CH2]CCC`: the half-maximal activity concentration (AC50) is 0.0336 µM (active).

For the molecule `CCC(=O)C(CC(C)N(C)C)(c1ccccc1)c1ccccc1` (configuration not stated), the concentration at half-maximal activity (AC50) was 6.65 µM (active).

With `O=C1C2(Cl)C3(Cl)C4(Cl)C(Cl)(Cl)C5(Cl)C3(Cl)C1(Cl)C5(Cl)C24Cl` (configuration not stated), the AC50 is 10 µM (active).

Take `COP(=O)(OC)O/C(=C\Cl)c1cc(Cl)c(Cl)cc1Cl`: the outcome was inactive.

On to `CC(=O)[O][Hg][c]1ccccc1`, for which the AC50 was 0.0154 µM (active).
